Holding throughout (experiment): qHTS profiling for inhibitors of Plasmodium falciparum proliferation (AID 504749); also: nearly all actives have a fitted effect of over 60% in size
Common to all, as to conditions: P. falciparum in erythrocytes, SYBR Green DNA, 72 h; series mostly up to 28.7 µM
In general terms: In qHTS, concentration-response curves come from the screen itself.

Assay [1] deals with CP194. In outline:
(§1)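 Readout was DNA-dye fluorescence from lysed cultures, ex 485/em 535 nm. Parasitized red cells had grown 72 h with compound; data scaled between 0.29 uM artemisinin and DMSO wells and corrected using vehicle-only plates.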

Assay [2] has as its system CP201. In outline:
as §1

In assay [3] the test system is CP203. The procedure, abridged: as §1
The test system of assay [4] is CP211. In outline:
as §1

For assay [5], the system named is CP215. The procedure, abridged:
as §1

In assay [6] the test system is CP217. The procedure, abridged: as §1
For assay [7], the system named is CP237. The procedure, abridged: as §1
In assay [8] the test system is CP238. In outline: as §1
Assay [9] relates to CP247. The procedure, abridged:
as §1

The test system of assay [10] is CP250. The procedure, abridged:
as §1

For assay [11], the system named is CP256. The procedure, abridged:
as §1

The test system of assay [12] is CP260. In outline: as §1
Assay [13] concerns CP265. The procedure, abridged: as §1
Assay [14] relates to CP268. In outline:
as §1

The test system of assay [15] is CP269. In outline: as §1
Assay [16] relates to CP286. The procedure, abridged: as §1
For assay [17], the system named is CP291. The procedure, abridged:
as §1

Assay [18] has as its system CP252. In outline: as §1
For assay [19], the system named is CP262. The procedure, abridged:
as §1

For assay [20], the system named is CP266. The procedure, abridged:
as §1

Records with an inconclusive call do not appear. Calls of active or inactive are those of the source. Calls follow the shape of the dose curve; as a rule, active = well fitted inhibition curve with a large enough effect; inconclusive = small, poorly fitted or top-dose-only effect; inactive = flat fitted curve, though single readings scatter.
Potency is read from the fitted curve at half-maximal effect.

Turning to `CCN(CC)CCCC(C)Nc1cc(/C=C/c2ccccc2Cl)nc2cc(Cl)ccc12` (configuration not stated), the Potency in assay [1] was 12 µM (active); in [2], 4.78 µM (active); in [3] it was 10.7 µM (active); in [4], 15.1 µM (active); in assay [5], 13.5 µM (active); in [6], 3.16 µM (active). Moreover, the Potency was 1.78 µM (active) in assay [7]; 4.47 µM (active) in assay [8]; 3.55 µM (active) in [9]; 1.26 µM (active) in [10]; 3.55 µM (active) in assay [11]; 2 µM (active) in assay [12]. Moreover, the Potency is 2.82 µM (active) in assay [13]; 4.26 µM (active) in [14]; 3.38 µM (active) in assay [15]; 1.12 µM (active) in assay [16]; 2.13 µM (active) in assay [17].

For the compound `CCc1ncnc2cc(OC)c(OC)cc12`, the Potency entry in assay [1], in [2], in [3], in assay [4], in [5] and in [6] was “inactive” in each case. In addition, the Potency entry in assay [7], in assay [8], in assay [9], in assay [10], in [18] and in assay [11] was “inactive” each time. Moreover, the Potency entry in assay [19], in assay [13], in assay [20], in [14], in [15] and in assay [16] was “inactive” each time. For the same compound, the Potency entry in assay [17] is “inactive”.

Take `CC(=O)Oc1cc(C(F)(F)F)ccc1C(=O)O`: the Potency result in assay [1], in assay [2], in assay [3], in [4], in assay [5] and in [6] was “inactive” throughout. Further, the Potency entry in assay [7], in [8], in [9], in assay [10], in [18] and in assay [11] was “inactive” throughout. The Potency entry in assay [19], in assay [13], in [20], in [14], in [15] and in assay [16] was “inactive” in each case. Also, the Potency result in assay [17] is “inactive”.

As for `CN(Cc1ccccc1)Cc1ccccc1`, the Potency result in assay [1], in [2], in [3], in [4], in assay [5] and in [6] was “inactive” each time. Also, the Potency entry in [7], in assay [8], in [9], in assay [10], in assay [18] and in assay [11] was “inactive” each time. The Potency result in assay [19], in [13], in assay [20], in assay [14], in assay [15] and in assay [16] was “inactive” throughout. Further, in assay [17], the Potency result is “inactive”.

In the case of `[O]=[Bi][O][Bi]=[O]`, the Potency entry in assay [1], in assay [2], in assay [3], in assay [4], in assay [5] and in assay [6] was “inactive” throughout. For the same compound, the Potency result in assay [7], in [8], in [9], in assay [10], in assay [18] and in assay [11] was “inactive” throughout. The Potency entry in [12], in assay [19], in assay [13], in [14], in [15] and in assay [16] was “inactive” each time. For the same compound, the Potency entry in assay [17] is “inactive”.

For the compound `C(=C\c1ccncc1)/c1ccccc1`, the Potency entry in [1], in assay [2], in assay [3], in [4], in [5] and in assay [6] was “inactive” in each case. Also, the Potency result in [7], in assay [8], in assay [9], in assay [10], in assay [18] and in [11] was “inactive” each time. Moreover, the Potency entry in assay [12], in [13], in [20], in assay [14], in assay [15] and in [16] was “inactive” each time.

Consider `NC(=O)CC[C@@H]1NC(=O)[C@H](Cc2ccccc2)NC(=O)[C@H](Cc2ccc(O)cc2)NC(=O)[C@@H](N)CSSC[C@@H](C(=O)N2CCC[C@H]2C(=O)N[C@@H](CCCN=C(N)N)C(=O)NCC(N)=O)NC(=O)[C@H](CC(N)=O)NC1=O`, for which the Potency entry in [1], in assay [2], in assay [3], in assay [4], in assay [5] and in assay [6] was “inactive” each time. Further, the Potency entry in assay [7], in assay [8], in assay [9], in assay [10], in assay [18] and in assay [11] was “inactive” in each case. In addition, the Potency result in assay [19], in [20], in assay [14], in assay [15], in [16] and in assay [17] was “inactive” throughout. Also, in assay [12], the Potency is 2.24 µM (active).

Regarding `Cc1cccc(Nc2ncccc2C(=O)O)c1C`, the Potency entry in [1], in assay [2], in [3], in assay [4], in assay [5] and in assay [6] was “inactive” in each case. Moreover, the Potency result in assay [7], in [8], in assay [9], in assay [10], in [18] and in assay [11] was “inactive” throughout. Further, the Potency entry in [19], in assay [13], in assay [20], in assay [14], in [15] and in [16] was “inactive” throughout. Also, in assay [17], the Potency result is “inactive”.

Turning to `F[Si-2](F)(F)(F)(F)F`, the Potency result in assay [1], in assay [2], in [3], in assay [4], in assay [5] and in assay [6] was “inactive” in each case. Besides, the Potency result in assay [7], in assay [8], in [9], in [10], in [18] and in assay [11] was “inactive” each time. The Potency result in assay [12], in [13], in [20], in [14], in assay [15] and in assay [16] was “inactive” each time. Besides, the Potency entry in assay [17] was “inactive”.

`O[C@@H]([C@H](O)[C@H](O)CBr)[C@H](O)CBr`: the Potency entry in assay [1], in assay [2], in assay [3], in assay [4], in [5] and in assay [6] was “inactive” throughout. The Potency entry in assay [7], in [8], in [9], in assay [10], in [18] and in assay [12] was “inactive” in each case. The Potency entry in assay [19], in [13], in assay [20], in assay [14], in assay [15] and in assay [16] was “inactive” in each case. Besides, in assay [17], the Potency result is “inactive”.

As for `CO[C@H]1C[C@@H]2CC[C@@H](C)[C@@](O)(O2)C(=O)C(=O)N2CCCC[C@H]2C(=O)O[C@H]([C@H](C)C[C@@H]2CC[C@@H](OC(=O)C(C)(CO)CO)[C@H](OC)C2)CC(=O)[C@H](C)/C=C(\C)[C@@H](O)[C@@H](OC)C(=O)[C@H](C)C[C@H](C)/C=C/C=C/C=C/1C`, the Potency entry in assay [1], in assay [2], in [3], in [4], in assay [5] and in assay [6] was “inactive” each time. The Potency result in [7], in assay [8], in assay [9], in [10], in [18] and in assay [11] was “inactive” in each case. The Potency entry in assay [12], in [19], in assay [13], in assay [14], in assay [15] and in assay [16] was “inactive” throughout. Also, in assay [17], the Potency result is “inactive”.

For `OCCCNc1ccccc1`, the Potency result in [1], in [2], in assay [3], in assay [4], in assay [5] and in assay [6] was “inactive” throughout. The Potency entry in assay [7], in assay [8], in assay [10], in assay [18], in [11] and in assay [12] was “inactive” each time. Also, the Potency entry in assay [19], in assay [13], in assay [14], in assay [15], in assay [16] and in assay [17] was “inactive” throughout.

For `NC(=O)C1c2ccccc2CCc2ccccc21`, the Potency result in assay [1], in assay [2], in [3], in assay [4], in assay [5] and in assay [6] was “inactive” throughout. Further, the Potency entry in assay [7], in [8], in assay [10], in assay [18], in [11] and in [12] was “inactive” in each case. Moreover, the Potency result in assay [19], in [13], in [20], in assay [14], in assay [15] and in assay [16] was “inactive” each time. Also, the Potency result in [17] was “inactive”.

`CCC(O)c1ccccc1` (configuration not stated): the Potency entry in assay [1], in [2], in [3], in assay [4], in assay [5] and in assay [6] was “inactive” in each case. Besides, the Potency result in assay [7], in assay [8], in assay [9], in assay [10], in assay [18] and in assay [11] was “inactive” in each case. For the same compound, the Potency result in assay [12], in assay [19], in assay [13], in [14], in assay [15] and in assay [16] was “inactive” each time. Moreover, in assay [17], the Potency entry was “inactive”.
